Screening data from PubChem BioAssay.
Sampled rows, rich in hits. Any-hit rate of the full collection: about 4.1%.
Mdm2 MdmX PPI – inhibitors of human Mdm2/MdmX interaction | O15151+Q00987 | SaOS-2 split-luciferase Mdm2/MdmX complementation, luminescence | inhibition, % at 8 µM | actives 3% (n = 330,000);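 active means inhibition of at least 50% at 8 µM in the primary screen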
Jurkat NFkB inh – lowers PMA/ionomycin-induced NF-kB signal in Jurkat cells | PMA/ionomycin-induced NF-kB luciferase reporter, luminescence | actives 0.53% (n = 330,000) | inhibition, % at 4 µM; in the data active means inhibition above about 50%
KLF5 inhibitor – kruppel-like factor 5 inhibition | DLD-1 KLF5 promoter-luciferase reporter, luminescence | inhibition, % at 5 µM | actives 0.23% (n = 290,000) | AID 1700;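 active means inhibition above a per-plate limit of that plate's mean compound inhibition plus 3 SD, cut at about 60% in these data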;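 further: 0% = DMSO wells and 100% = LY294002 at 200 µM; higher means less KLF5 promoter-driven luciferase light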
aSyn 5UTR inh – MLPCN primary screen, SNCA 5' untranslated region | inhibition, % (tested at 7.5 µM) | alpha-synuclein 5'UTR reporter, inhibitor activity | actives 0.82% (n = 300,000); in the data active means inhibition above about 60%;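 further: H4 neuroglioblastoma cells stably carrying SNCA 5'UTR luciferase fusion; 0% = DMSO wells and 100% = positive control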
Gli-Sufu antag – antagonists of Gli-Sufu signaling | Sufu-KO-LIGHT fibroblasts, Gli luciferase reporter luminescence | inhibition, % at 5 µM | actives 0.74% (n = 340,000);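 active means inhibition above about 55%, limit read from the data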;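 further: 0% = DMSO-treated cells and 100% = wells with medium but no cells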
697 NFkB inh – lowers PMA/ionomycin-induced NF-kB signal in 697 B cells; 697 B-cell NF-kB luciferase reporter, 16 h; inhibition, % at 4 µM; actives 0.33% (n = 330,000); AID 435022; in the data active means inhibition above about 35%
Mdm2 MdmX conf – confirmation of human Mdm2/MdmX interaction inhibitors; inhibition, % at 8 µM; shares compounds with Mdm2 MdmX PPI; Mdm2-MdmX binding, luminescent assay; AID 489028; actives 55% (n = 10,000); in the data active means inhibition above about 40%
Full FLuc ctr – inhibits full-length luciferase, flagging false Mdm2/MdmX hits | shares compounds with Mdm2 MdmX PPI | SaOS-2 full-length luciferase counterscreen, luminescence | inhibition, % at 8 µM | actives 77% (n = 6,200) | AID 504607;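 active means mean inhibition at 8 µM reaching about 37%, which flags the compound as non-specific, limit read from the data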;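 further: p53-null SaOS-2 cells with luciferase driven by a doxycycline-inducible promoter; compound on cells about two nights before reading with doxycycline added after day one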
* hit, by the source's call.

O=S(=O)(CC(CN1CCCCC1)N1CCCCC1)c1ccccc1 (stereo not given) was read as Mdm2 MdmX PPI 72*, Jurkat NFkB inh 4, KLF5 inhibitor -23, aSyn 5UTR inh 16, Gli-Sufu antag 22, 697 NFkB inh 18, Mdm2 MdmX conf 66* and Full FLuc ctr 17.
Screening CN1CCN(c2ccccc2NC(=O)c2ccc(-c3ccc(Cl)cc3Cl)o2)CC1 returned Mdm2 MdmX PPI 56*, Jurkat NFkB inh 15, KLF5 inhibitor -32, aSyn 5UTR inh -8, Gli-Sufu antag 9, 697 NFkB inh -8, Mdm2 MdmX conf 52* and Full FLuc ctr 86*.
For N=C1C(c2nc3ccccc3s2)=C(O)CN1c1ccccc1 the results were Mdm2 MdmX PPI 0, Jurkat NFkB inh 8, KLF5 inhibitor -20, aSyn 5UTR inh -120, Gli-Sufu antag -12 and 697 NFkB inh -82.
CC(=O)Nc1ccc(Cc2ccc3[nH]c(=O)cc(C)c3c2)cc1 was read as Mdm2 MdmX PPI 68*, Jurkat NFkB inh -42, KLF5 inhibitor -9, aSyn 5UTR inh 0, 697 NFkB inh -36, Mdm2 MdmX conf 41* and Full FLuc ctr 69*.
For CCCCCOC(=O)C1=C(C)NC(=O)NC1c1ccc2c(c1)OCO2 (stereo not given) the results were Mdm2 MdmX PPI 8, Jurkat NFkB inh 16, KLF5 inhibitor -14, aSyn 5UTR inh 9, Gli-Sufu antag 28 and 697 NFkB inh -2.
For O=C(CCl)N(c1ccccc1)c1c[nH]c2ccccc12 the results were Mdm2 MdmX PPI 100*, Jurkat NFkB inh -13, KLF5 inhibitor 1, aSyn 5UTR inh 30, Gli-Sufu antag 0, 697 NFkB inh 2, Mdm2 MdmX conf 99* and Full FLuc ctr 52*.
Screening O=C(CN1C(=O)COc2ccc(Cl)cc21)Nc1ccccn1 returned Mdm2 MdmX PPI -8, Jurkat NFkB inh 13, KLF5 inhibitor -26, aSyn 5UTR inh 5, Gli-Sufu antag -11 and 697 NFkB inh -9.
O=C(N/N=C/c1cccnc1)c1ccccc1OCc1ccc(Cl)cc1 was read as Mdm2 MdmX PPI 27, Jurkat NFkB inh 9, KLF5 inhibitor -2, aSyn 5UTR inh 30 and 697 NFkB inh -4.
CC1(C)SC(=S)N(/N=C/c2ccc(O)cc2)C1N(O)C(=O)Nc1ccc([N+](=O)[O-])cc1 (stereo not given) was read as Mdm2 MdmX PPI 18, Jurkat NFkB inh 11, KLF5 inhibitor -7, aSyn 5UTR inh 7, Gli-Sufu antag 2 and 697 NFkB inh -20.
For CCCCC(OC(=O)CN1C(=O)COc2ccccc21)C(=O)NC1CCCCC1 (stereo not given) the results were Mdm2 MdmX PPI -16, Jurkat NFkB inh 6, KLF5 inhibitor 11, aSyn 5UTR inh 13, Gli-Sufu antag -5 and 697 NFkB inh 12.
For CCOc1ccc(N(Cc2cc3ccc(C)cc3[nH]c2=O)S(=O)(=O)c2ccccc2)cc1 the results were Mdm2 MdmX PPI 59*, Jurkat NFkB inh 42, KLF5 inhibitor 25, aSyn 5UTR inh -35, Gli-Sufu antag 0, 697 NFkB inh -71, Mdm2 MdmX conf 58* and Full FLuc ctr 55*.
Screening CCCN(C(=O)/C=C/c1nc2ccccc2s1)C1CCS(=O)(=O)C1 (stereo not given) returned Mdm2 MdmX PPI -9, Jurkat NFkB inh -10, Gli-Sufu antag 1 and 697 NFkB inh 9.
Screening Cc1ccc(S(=O)(=O)Nc2ccc3c(c2)C(=O)N([C@H](C)CO)C[C@H](C)[C@@H](CN(C)Cc2ccccc2)O3)cc1 returned Mdm2 MdmX PPI -5, Jurkat NFkB inh -7, Gli-Sufu antag -5 and 697 NFkB inh 17.
For Cc1nc2c(sc(=S)n2Cc2ccco2)c(=O)n1CC(=O)Nc1cc(F)ccc1F the results were Mdm2 MdmX PPI 31, Jurkat NFkB inh -11, KLF5 inhibitor -16, aSyn 5UTR inh 26, Gli-Sufu antag 5 and 697 NFkB inh -5.
`CCCCCCC[C@@H](C/C=C/CCC(=O)N(C)C/C(=C/Cl)C/C(=C\C(=O)N1CC(OC)=CC1=O)OC)OC` gave Mdm2 MdmX PPI 60*, Jurkat NFkB inh 7, Gli-Sufu antag 37, 697 NFkB inh -87 and Mdm2 MdmX conf -20.
Screening CCCCNC(=S)N(C)/N=C/c1ccc(OCc2ccc(C(=O)OC)cc2)c(OC)c1 returned Mdm2 MdmX PPI 19, Jurkat NFkB inh 2, KLF5 inhibitor -23, aSyn 5UTR inh -28, Gli-Sufu antag 9 and 697 NFkB inh 0.
CCN1CCN(C(=S)c2ccc([N+](=O)[O-])cc2)CC1 was read as Mdm2 MdmX PPI 5, Jurkat NFkB inh 8, KLF5 inhibitor 11, aSyn 5UTR inh -14, Gli-Sufu antag -6 and 697 NFkB inh 21.
`COc1ccc(C(C)=O)cc1CSc1nnc(-c2ccc(Cl)cc2)n1-c1ccccc1` gave Mdm2 MdmX PPI 63*, Jurkat NFkB inh 3, KLF5 inhibitor -23, aSyn 5UTR inh -5, Gli-Sufu antag 3, 697 NFkB inh 9, Mdm2 MdmX conf 49* and Full FLuc ctr 26.
`CC(/C=N/n1c(-c2ccco2)n[nH]c1=S)=C\c1ccco1` gave Mdm2 MdmX PPI -9, Jurkat NFkB inh 1, KLF5 inhibitor -12, aSyn 5UTR inh 8, Gli-Sufu antag 7 and 697 NFkB inh 7.
Cc1cc(N/N=C/c2c(O)ccc3ccccc23)nc(-c2ccccc2O)n1 was read as Mdm2 MdmX PPI 61*, Jurkat NFkB inh 7, KLF5 inhibitor -5, aSyn 5UTR inh 72*, Gli-Sufu antag -6, 697 NFkB inh 6, Mdm2 MdmX conf 53* and Full FLuc ctr 39*.
For CN1CCN(C(=O)CCCN2C(=O)/C(=C/c3ccc(Cl)cc3)SC2=S)CC1 the results were Mdm2 MdmX PPI 52*, Jurkat NFkB inh 5, Gli-Sufu antag 6, 697 NFkB inh -5 and Mdm2 MdmX conf 0.
Screening O=C(c1ccc(Cl)c(Cl)c1)N1CCC(=O)N(C(COCc2cccc(C(F)(F)F)c2)Cc2ccccc2)CC1 (stereo not given) returned Mdm2 MdmX PPI 51*, Jurkat NFkB inh 0, KLF5 inhibitor 6, aSyn 5UTR inh 14, Gli-Sufu antag 8, 697 NFkB inh -2 and Mdm2 MdmX conf 21.
CCOc1ccccc1N1CC(C(=O)Nc2cc(S(C)(=O)=O)ccc2Cl)CC1=O (stereo not given) was read as Mdm2 MdmX PPI 4, Jurkat NFkB inh -14, aSyn 5UTR inh 7, Gli-Sufu antag -7 and 697 NFkB inh 1.
Screening CC(=O)NS(=O)(=O)c1ccc(NC(=O)C(C)NS(=O)(=O)/C=C/c2ccccc2)cc1 (stereo not given) returned Mdm2 MdmX PPI 2, Jurkat NFkB inh -3, Gli-Sufu antag -1 and 697 NFkB inh 9.
For CCOC(=O)c1nnc(-c2ccc(C)cc2)nc1Sc1ccccc1Cl the results were Mdm2 MdmX PPI 54*, Jurkat NFkB inh -2, KLF5 inhibitor -20, aSyn 5UTR inh 30, Gli-Sufu antag 15, 697 NFkB inh 9 and Mdm2 MdmX conf 21.
